According to the supplement of paper PMC8975748:
Structures can show the parent of a compound that is named as a salt. ± gives the standard deviation of the averaged measurements.

Legend:
[1] = system: Saccharomyces cerevisiae BY4741 SeMeCo community; test: mean cell size (pixel area) (pixels); higher = larger cells; conditions: 10 µM; 24 h; SM minimal medium
How it was run: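 Mean cell pixel area per well was measured in a four-plasmid fluorescent community of Saccharomyces cerevisiae BY4741, where every plasmid complements one auxotrophy and carries a fluorescent marker. Cells from an overnight preculture at OD600 = 1.0 were diluted to OD600 = 0.3 and dispensed at 70 µl into 384-well plates acoustically predosed with drug to a final 10 µM in SM medium. Incubation lasted 24 h, followed by paraformaldehyde fixation, automated confocal imaging and analysis in Harmony. Reported figures are averaged over 3 replicates. Same SeMeCo high-content imaging drug screen: Selleck FDA-approved drugs at 10 µM, 24 h in SM medium, 384-well plates, 3 replicates.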

[2] = system: Saccharomyces cerevisiae BY4741 SeMeCo community; test: z-score of prototroph abundance vs DMSO median; higher = larger share of this subpopulation than in DMSO controls; conditions: 10 µM; 24 h; SM minimal medium; subpopulation (auxotrophy): Prototroph
How it was run: (§1)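 Cells of a Saccharomyces cerevisiae BY4741 community, carrying four plasmids that each restored one auxotrophy and encoded a distinct fluorescent protein, were pre-grown overnight to OD600 1.0 and diluted to 0.3. A 70 µl volume was added to 384-well plates acoustically predosed with library drugs (10 µM final) and grown 24 h in minimal SM medium. After paraformaldehyde fixation, automated confocal microscopy was used, with single-auxotroph fluorescent strains for thresholds and autofluorescence correction. The abundance of each subpopulation was scored as a z-score against the vehicle-well median.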

[3] = system: Saccharomyces cerevisiae BY4741 SeMeCo community; test: z-score of subpopulation abundance vs DMSO median, subpopulation auxotrophic for M; higher = larger share of this subpopulation than in DMSO controls; conditions: 10 µM; 24 h; SM minimal medium; subpopulation (auxotrophy): M
How it was run: as §1

[4] = system: Saccharomyces cerevisiae BY4741 SeMeCo community; test: z-score of subpopulation abundance vs DMSO median, subpopulation auxotrophic for L; higher = larger share of this subpopulation than in DMSO controls; conditions: 10 µM; 24 h; SM minimal medium; subpopulation (auxotrophy): L
How it was run: as §1

[5] = system: Saccharomyces cerevisiae BY4741 SeMeCo community; test: z-score of subpopulation abundance vs DMSO median, subpopulation auxotrophic for U; higher = larger share of this subpopulation than in DMSO controls; conditions: 10 µM; 24 h; SM minimal medium; subpopulation (auxotrophy): U
How it was run: as §1

[6] = system: Saccharomyces cerevisiae BY4741 SeMeCo community; test: z-score of subpopulation abundance vs DMSO median, subpopulation auxotrophic for H; higher = larger share of this subpopulation than in DMSO controls; conditions: 10 µM; 24 h; SM minimal medium; subpopulation (auxotrophy): H
How it was run: as §1

[7] = system: Saccharomyces cerevisiae BY4741 SeMeCo community; test: z-score of subpopulation abundance vs DMSO median, subpopulation auxotrophic for LU; higher = larger share of this subpopulation than in DMSO controls; conditions: 10 µM; 24 h; SM minimal medium; subpopulation (auxotrophy): LU
How it was run: as §1

[8] = system: Saccharomyces cerevisiae BY4741 SeMeCo community; test: z-score of subpopulation abundance vs DMSO median, subpopulation auxotrophic for LM; higher = larger share of this subpopulation than in DMSO controls; conditions: 10 µM; 24 h; SM minimal medium; subpopulation (auxotrophy): LM
How it was run: as §1

[9] = system: Saccharomyces cerevisiae BY4741 SeMeCo community; test: z-score of subpopulation abundance vs DMSO median, subpopulation auxotrophic for UM; higher = larger share of this subpopulation than in DMSO controls; conditions: 10 µM; 24 h; SM minimal medium; subpopulation (auxotrophy): UM
How it was run: as §1

[10] = system: Saccharomyces cerevisiae BY4741 SeMeCo community; test: z-score of subpopulation abundance vs DMSO median, subpopulation auxotrophic for HL; higher = larger share of this subpopulation than in DMSO controls; conditions: 10 µM; 24 h; SM minimal medium; subpopulation (auxotrophy): HL
How it was run: as §1

[11] = system: Saccharomyces cerevisiae BY4741 SeMeCo community; test: z-score of subpopulation abundance vs DMSO median, subpopulation auxotrophic for HLU; higher = larger share of this subpopulation than in DMSO controls; conditions: 10 µM; 24 h; SM minimal medium; subpopulation (auxotrophy): HLU
How it was run: as §1

[12] = system: Saccharomyces cerevisiae BY4741 SeMeCo community; test: z-score of subpopulation abundance vs DMSO median, subpopulation auxotrophic for HLM; higher = larger share of this subpopulation than in DMSO controls; conditions: 10 µM; 24 h; SM minimal medium; subpopulation (auxotrophy): HLM
How it was run: as §1

[13] = system: Saccharomyces cerevisiae BY4741 SeMeCo community; test: z-score of subpopulation abundance vs DMSO median, subpopulation auxotrophic for HUM; higher = larger share of this subpopulation than in DMSO controls; conditions: 10 µM; 24 h; SM minimal medium; subpopulation (auxotrophy): HUM
How it was run: as §1

[14] = system: Saccharomyces cerevisiae BY4741 SeMeCo community; test: z-score of subpopulation abundance vs DMSO median, subpopulation auxotrophic for LUM; higher = larger share of this subpopulation than in DMSO controls; conditions: 10 µM; 24 h; SM minimal medium; subpopulation (auxotrophy): LUM
How it was run: as §1

[15] = system: Saccharomyces cerevisiae BY4741 SeMeCo community; test: z-score of subpopulation abundance vs DMSO median, subpopulation auxotrophic for HLUM; higher = larger share of this subpopulation than in DMSO controls; conditions: 10 µM; 24 h; SM minimal medium; subpopulation (auxotrophy): HLUM
How it was run: as §1

[16] = system: Saccharomyces cerevisiae BY4741 SeMeCo community; test: z-score of subpopulation abundance vs DMSO median, subpopulation auxotrophic for HM; higher = larger share of this subpopulation than in DMSO controls; conditions: 10 µM; 24 h; SM minimal medium; subpopulation (auxotrophy): HM
How it was run: as §1

[17] = system: Saccharomyces cerevisiae BY4741 SeMeCo community; test: z-score of subpopulation abundance vs DMSO median, subpopulation auxotrophic for HU; higher = larger share of this subpopulation than in DMSO controls; conditions: 10 µM; 24 h; SM minimal medium; subpopulation (auxotrophy): HU
How it was run: as §1

Row | Structure (SMILES) | mean cell size [1] | z-score of prototroph abundance [2] | z-score of subpopulation abundance [3] | z-score of subpopulation abundance [4] | z-score of subpopulation abundance [5] | z-score of subpopulation abundance [6] | z-score of subpopulation abundance [7] | z-score of subpopulation abundance [8] | z-score of subpopulation abundance [9] | z-score of subpopulation abundance [10] | z-score of subpopulation abundance [11] | z-score of subpopulation abundance [12] | z-score of subpopulation abundance [13] | z-score of subpopulation abundance [14] | z-score of subpopulation abundance [15] | z-score of subpopulation abundance [16] | z-score of subpopulation abundance [17]
1 | CN(C)C[C@@H]1CCn2cc(c3ccccc32)C2=C(C(=O)NC2=O)c2cn(c3ccccc23)CCO1 | 12.64 ± 0.084 | -0.66 | -0.34 | 1.34 | 0.49 | 1.52 | 1.13 | 0.82 | -0.29 | 1.61 | 1.21 | 0.91 | -0.43 | 0.63 | 0.34 |  | 
2 | CC(C(=O)O)c1ccc2c(c1)[nH]c1ccc(Cl)cc12 (stereo not given) [Carprofen] | 13.82 ± 0.13 | 3.42 | -2.06 | -0.33 | -3.82 | 3.31 | -3.11 |  | -4.96 | 1.64 | -0.81 | 0.84 | -2.82 | -1.52 | 0.18 | -2.19 | -2.04
3 | CCCN1CCCC[C@H]1C(=O)Nc1c(C)cccc1C [Ropivacaine HCl] | 12.6 ± 0.13 | -0.38 | 0.95 | 0.47 | 0.42 |  | 0.42 | 0.37 | 0.78 | -0.74 | -0.22 | 0.38 | -0.03 | -0.08 | 0.18 |  | -0.21
4 | NC(=O)N1c2ccccc2C=Cc2ccccc21 [Carbamazepine] | 12.5 ± 0.21 |  | -0.29 | 0.25 | 0.01 |  | -0.08 | 0.14 | -0.23 | -0.72 | 0.32 | 0.02 | -0.5 | 0.24 | -0.25 |  | -0.56
5 | CC(=O)OC(C)C[N+](C)(C)C (stereo not given) [Methacholine chloride] | 12.5 ± 0.13 | -0.97 | 0 | 0.65 | 0.32 | 0.16 | 1.46 | 0.88 | 0.68 | 0.45 | 0.55 | 0.76 | 0.26 | 0.92 |  |  | 0.67
6 | C=C[C@H]1CN2CC[C@H]1C[C@@H]2[C@@H](O)c1ccnc2ccc(OC)cc12 [Quinidine sulfate] | 12.4 ± 0.13 | -1.18 | 1.1 | 2.41 | -1.29 | 0.89 | 0.61 | 2.28 | 0.08 |  | 1.39 | 1.12 | 0.61 | 1.53 |  | 1.23 | 
7 | CCc1cc(C(N)=S)ccn1 [Ethionamide] | 12.45 ± 0.074 | 0.06 | 0.23 | 0.86 | -0.01 | 0.59 | 0.05 |  | 0.25 | -0.03 | -0.14 | -0.28 | -0.25 | -0.07 | -0.72 | 0.03 | 0.19
